This is a sample that favours compounds with a hit; in the whole collection about 3% have one here.
SKKanGAS inh: inhibitors of SKKanGAS S. pyogenes growth in kanamycin (SK-promoter or general growth effect); BacTiter-Glo, 6 h; inhibition, % at 7.5 µM; 1.3% of 300,000 active; AID 1662;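 active = mean replicate score, as percent of positive control median, at least 50; inconclusive = mean below 50 but one replicate at or above 50; inactive = mean and every replicate below 50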;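 also: strain carries kanamycin resistance gene driven by streptokinase promoter and grows in 40 µg/ml kanamycin; loss of luminescence reflects streptokinase promoter inhibition or plain growth inhibition; 0% = median of DMSO wells and 100% = positive control at its reference dose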
aSyn 5UTR inh: 5' untranslated region of α-synuclein, MLPCN primary screen; inhibition, % (tested at 7.5 µM); 0.82% of 300,000 active; alpha-synuclein 5'UTR reporter, inhibitor activity; in the data active = inhibition above about 60%; inconclusive = no clear call, values can overlap the other calls;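 also: H4 neuroglioblastoma cells stably carrying SNCA 5'UTR luciferase fusion; 0% = DMSO wells and 100% = positive control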
IEC-6 tox: kills IEC-6 intestinal cells in KLF5 counter-screen; 0.78% of 290,000 active; AID 1825; IEC-6 cytotoxicity, luminescence viability; inhibition, % at 5 µM; in the data active = inhibition above about 22%;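 also: 0% = plate median of test compound wells and 100% = cytotoxic reference compound wells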
KLF5 inh: inhibitors of KLF5 expression | DLD-1 KLF5 promoter-luciferase reporter, luminescence | inhibition, % at 5 µM | 0.23% of 290,000 active | AID 1700;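 active = inhibition above a per-plate limit of that plate's mean compound inhibition plus 3 SD, cut at about 60% in these data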;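 also: 0% = DMSO wells and 100% = LY294002 at 200 µM; higher means less KLF5 promoter-driven luciferase light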
CSC inhib: blocks cancer stem cells | cancer stem cell-like cells viability, luminescence | 1.1% of 300,000 active | AID 2717 | inhibition, % at 7.5 µM; in the data active = inhibition above about 75%; inconclusive = no clear call, values can overlap the other calls; tested in HMLE shEcad cells
Numbers without * were called inactive; ? = inconclusive; nt = not tested or not shown.

SMILES | SKKanGAS inh | aSyn 5UTR inh | IEC-6 tox | KLF5 inh | CSC inhib
CC(C)=CCc1c(O)cc2oc3c(CC=C(C)C)c(O)c(O)c(CC=C(C)C)c3c(=O)c2c1O | 100.8* | 62.2* | nt | nt | 2.9
O=C(NCCc1cccs1)c1ccc(Cl)cc1 | 6.5 | 21.3 | -2.7 | -76.5 | -1.6
CCOc1ccc(-c2cc(CCCC(=O)NCCc3ccc(OC)c(OC)c3OC)no2)cc1 | -0.6 | ? | 0.8 | -34.5 | -21.8
CC1CCCC(NC(=O)c2cccc(S(=O)(=O)N3CCCCC3)c2)C1C (stereo not given) | -1.8 | 19.5 | 0.9 | -7.5 | -16.3
CC(C)Cc1nc(N2CCCCC2)c(C#N)c2c1CCC2 | 51.3* | -6.4 | -0.2 | -34.5 | -13.7
COc1cccc(-c2sc3ccc(OC)cc3c2-c2ccc(OCCN(C)C)cc2)c1 | nt | nt | nt | nt | 103.8*
CC1(C)C=Cc2c(ccc3c2OC[C@H](c2ccc(O)cc2O)C3)O1 | nt | nt | nt | nt | 114.2*
COc1ccccc1C(=O)Nc1nnc(-c2ccc3c(c2)CCCC3)o1 | 58.4* | -22.1 | -3.1 | -39.6 | 27.8
C=CCSC1=C(C#N)C(c2ccc(OCC)cc2)CC(=O)N1 (stereo not given) | -3.7 | -6.0 | 0.1 | -1.9 | -15.6
CCOc1ccc(NC(=O)CN(C)C(=O)c2cn3ccccc3n2)cc1OCC | -16.7 | 17.7 | nt | nt | -3.3
Cc1ccc(NC(=O)Cn2c([N+](=O)[O-])cnc2C)cc1Cl | -3.1 | 24.1 | -1.6 | -32.9 | -7.5
COc1cc(/C=c2\sc3n(c2=O)C(c2ccccc2)C(c2ccccc2)=NN=3)ccc1O (stereo not given) | nt | nt | -9.9 | -14.9 | 103.3*
O=C(Nc1ccccn1)c1cc(-c2cccnc2)nc2ccc(Br)cc12 | 27.3 | 62.1* | 5.4 | -9.6 | 13.2
CCOC(=O)c1nn(-c2ccccc2)c(-c2ccccc2)c1C(=O)c1ccccc1 | -8.5 | 33.1 | -17.5 | -14.3 | 5.5
O=C(NC(=S)Nc1ccccc1Br)c1ccc2c(c1)OCO2 | 3.2 | -137.4 | -2.2 | -154.4 | -1.7
C/C(=N/NC(=O)CNC(=O)COc1ccccc1)c1ccc(Cl)cc1 | 0.9 | 7.8 | -2.5 | -6.1 | -7.9
COc1ccccc1-n1c(SCC(=O)Nc2ccc(C)cc2)nc(O)cc1=O | 63.4* | -4.4 | -8.2 | -1.1 | 2.8
COc1ccc(NC(=O)C(=O)NCC(c2ccco2)N2CCc3ccccc32)cc1 (stereo not given) | 2.2 | 84.9* | nt | nt | 34.7
CN(C)C(CNC(=O)c1ccccc1OCc1ccc(Cl)cc1)c1ccco1 (stereo not given) | 1.5 | -3.1 | nt | nt | 8.3
Cc1cc(N/C=C/C(=O)c2ccccc2)ccc1Br | 0.5 | -78.4 | 2.1 | -113.1 | 4.3
C/C(=N\NC(=O)c1ccc2ccccc2c1)c1cccs1 | nt | nt | 6.5 | -152.5 | 2.9
O=c1cc2c(nn1Cc1ccc(F)cc1)-c1ccccc1CC2 | 9.4 | -2.8 | -0.7 | -7.5 | -7.7
CCOC(=O)C1=NN(C(=O)c2ccccc2)C(O)(c2ccc(C)cc2)C1 (stereo not given) | 6.9 | 8.4 | 2.8 | -9.5 | 0.1
COC(=O)c1ccccc1NC(=O)CNCCc1ccc(OC)c(OC)c1 | -2.2 | 19.2 | 7.1 | -13.5 | 1.2
Cn1c(=O)c2sc3c(c2n(CC(=O)Nc2ccccc2)c1=O)COC(C)(C)C3 | -6.3 | -14.7 | 2.8 | -28.4 | -7.7
SMILES | SKKanGAS inh | aSyn 5UTR inh | IEC-6 tox | KLF5 inh | CSC inhib
CCCCCCCCCCCCN1[C@@H](CC(C)=O)c2cc(F)ccc2S1(=O)=O | 16.6 | -2.3 | nt | nt | 79.5*
COc1cc(-c2nc(-c3ccc4c(c3)-c3ccccc3S4(=O)=O)c(-c3ccccc3)[nH]2)cc(OC)c1O | 66.1* | 7.9 | 4.1 | -50.3 | 37.1
Cc1c(C(=O)N/N=C/C(C)C)[nH]c2c([N+](=O)[O-])cccc12 | -5.2 | 68.0* | 7.3 | 2.1 | nt
Cc1ccc(S(=O)(=O)N(C)C)cc1NC(=S)NC12CC3CC(CC(C3)C1)C2 | -5.1 | 15.2 | 7.9 | -6.1 | nt
COc1ccc(CN2C(=O)c3ccc(C(=O)O)cc3C2=O)cc1 | -2.2 | 1.3 | -1.1 | -35.8 | -9.0
CCOC(=O)c1c(NC(=O)c2nn(CC)cc2Br)sc2c1CCCCC2 | 18.9 | 20.2 | 1.2 | -10.8 | 84.6*
O=C(O)COc1ccc(-c2nccc(-c3ccccn3)n2)cc1 | -1.1 | 72.1* | -1.8 | 10.7 | -19.6
CC(C)OCCCNC(=S)NNC(=O)C(c1ccccc1)c1ccccc1 | -12.0 | 0.3 | -7.4 | -0.2 | -8.4
C#CCOCCOCCOCCNc1nc(N2CCN(C(=O)CCCCCCCCCCNC(=O)[C@H](CCCCN)n3cc(C[C@@H](C)CC)nn3)CC2)nc(N2CCN(C(=O)CCCCCCCCCCNC(=O)[C@H](CCCCN)n3cc(C[C@@H](C)CC)nn3)CC2)n1 | ? | 106.8* | nt | nt | 165.8*
CCOC(=O)c1c(CN(C)C)n(-c2ccc(C)cc2)c2cc(Br)c(O)cc12 | 100.3* | 21.7 | -3.8 | -18.4 | 0.8
CCCc1ccc(OC(=O)c2ccc(O)cc2Cl)cc1 | 81.2* | -62.6 | 11.3 | -127.1 | 1.2
O=C(NCCc1ccccc1)c1ccc2c(=O)[nH]c3c(C(=O)NCC4CCCO4)sc(=S)n3c2c1 (stereo not given) | 43.9 | 5.9 | -5.4 | -37.5 | -14.3
Cc1ccc(S(=O)(=O)N(CC(=O)Nc2cccc(C(F)(F)F)c2)C(=O)N2CCN(C)CC2)cc1 | -6.5 | -1.7 | nt | nt | -0.2
CCOC(=O)C(C)/C(C)=N/NC(=O)c1cc2ccccc2cc1O (stereo not given) | 7.1 | 61.6* | 0.0 | -2.7 | 17.4
Clc1ccc(CO/N=C/c2c(-c3ccccc3)nc3n2CCS3)c(Cl)c1 | 24.2 | 35.4 | -5.7 | -5.0 | 77.7*
O=C(CCN1CCOCC1)N/N=C/c1cc(Br)cc(Br)c1O | 56.5* | -2.8 | 4.7 | -27.5 | 3.5
COc1ccccc1NC(=O)Cn1c([N+](=O)[O-])cnc1C | -4.8 | 12.6 | 2.8 | -23.4 | -16.4
O=C(Nc1cccc(Cl)c1)c1cc(N=Nc2ccc([N+](=O)[O-])cc2Cl)ccc1O | -1.6 | -3.8 | -2.3 | -8.3 | 128.2*
COc1ccc(-c2cc(-c3ccccc3)c(C#N)c(SCC(=O)O)n2)cc1 | 9.3 | 5.5 | nt | nt | 15.7
CCOc1ccc(/C=C2/Sc3ccc(C(=O)N4CCOCC4)cc3N(C)C2=O)cc1OC | 68.1* | 3.7 | 9.4 | 1.7 | 15.9
Fc1cccc(Cl)c1/C=N/n1c(-c2cccnc2)n[nH]c1=S | 2.4 | -1.8 | 10.8 | -2.7 | -7.7
CCOc1ccc(/C=C2\SC(=S)N(CCC(=O)O)C2=O)cc1 | -6.0 | 114.6* | 2.3 | 34.5 | -3.3
CCCc1ccc(OC(=O)c2cccs2)cc1 | -0.2 | -7.6 | -5.1 | 5.7 | nt
Cc1ccc(NC(=O)C2=C(c3ccccc3)S(=O)(=O)CCS2(=O)=O)cc1 | -11.8 | -9.5 | 7.3 | 2.4 | 78.7*
C[C@H](NC(=O)c1nc[nH]c1C(=O)N[C@@H](Cc1ccccc1)C(=O)OC(C)(C)C)C(=O)OC(C)(C)C | 6.6 | 28.2 | nt | nt | nt
CCn1cc(C(=O)O)c(=O)c2cc(F)c(N3CCN(C(=S)NC(=O)c4ccc(F)cc4)CC3)cc21 | 25.4 | 21.5 | -0.1 | -18.3 | -5.8

Assay outcomes (PubChem)
